Drawing on PubChem BioAssay (EPA / NIEHS), this text covers AC50 for one compound.

A short description of this assay: CCTE_Deisenroth_DEVTOX-GLR_Pluri_CellCount: Viability Assessment in CCTE's DevTox GLR-Pluri Assay Evaluation of Total Cell Counts, Deisenroth Lab (AID 2284430). The gist of the method:
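Cytotoxicity readout: fluorescent nuclei counts by high-content imaging, expressed as percent change relative to 0.2% DMSO. Human RUES2-GLR pluripotent line differentiated 48 h, dosed twice at 24-h intervals across 1 nM - 200 uM (10 points).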

Molecules are shown by their SMILES. Active and inactive are the calls of the source. The calls were made as follows: active = hit-call score of the fitted dose curve at least 0.9, where 1 is the maximum; inactive = score below 0.9.

In general, AC50 refers to the concentration at which the activity in the assay is half-maximal. For `CS(=O)(=O)OCCCCOS(C)(=O)=O`, the AC50 was 20.1 µM (active).
